PubChem BioAssay AID1159580 (chemical genetic matrix, 2015)
Several values for one entry are separate records, joined by “and”; a condition that tells them apart may be missing. Identical values can stand only once. About 2,000 (36%) of roughly 5,500 compounds were called active. Not shown: some 18% with an inconclusive outcome. No stated cut-off is given here; in the data, active means normalized growth mostly below about 0.91 (no sharp cut-off); inconclusive means no clear call, values can overlap the other calls; inactive means mostly above about 0.92. This is one part of the list.

Assay: chemical genetic growth profiling, strain panel (AID 1159580);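 further: tested at 20 µM; growth read once vehicle control cultures reached saturation at 30 °C; 1 = growth at the plate median or of vehicle wells; lower values mean less growth of the strain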
Details: S. cerevisiae deletion strains, growth OD

Measured: normalized growth

C[C@@H]1O[C@@H](O[C@H]2[C@@H](Oc3cc(O)c4c(c3)O[C@H](c3ccc(O)cc3)CC4=O)O[C@H](CO)[C@@H](O)[C@@H]2O)[C@H](O)[C@H](O)[C@H]1O
inactive: locus YAL013W, strain DEP1, active compounds read low 1 | locus YAL021C, strain ccr4, active compounds read low 0.969 | locus YAL026C, strain drs2, active compounds read low 0.977 | locus YAL030W, strain snc1, active compounds read low 0.956 | locus YBL061C, strain skt5, active compounds read low 0.96 | locus YBR009C, strain hhf1, active compounds read low 0.971 | locus YBR021W, strain FUR4, active compounds read low 1.02 | locus YBR023C, strain chs3, active compounds read low 0.978 | locus YBR171W, strain sec66, active compounds read low 0.977 | locus YBR229C, strain ROT2, active compounds read low 0.956 | locus YBR231C, strain swc5, active compounds read low 0.97 | locus YBR279W, strain paf1, active compounds read low 0.975 | locus YCL011C, strain gbp2, active compounds read low 0.957 | locus YCL016C, strain dcc1, active compounds read low 0.972 | locus YCL029C, strain bik1, active compounds read low 0.991 | locus YCL061C, strain MRC1, active compounds read low 0.985 | locus YCL069W, strain vba3, active compounds read low 0.97 | locus YCR088W, strain abp1, active compounds read low 0.979 | locus YDL005C, strain med2, active compounds read low 0.967 | locus YDL035C, strain GPR1, active compounds read low 0.996 | locus YDL040C, strain nat1, active compounds read low 0.981 | locus YDL074C, strain BRE1, active compounds read low 0.975 | locus YDL101C, strain DUN1, active compounds read low 0.977 | locus YDL134C, strain PPH21, active compounds read low 0.956 | locus YDL185W, strain tfp1, active compounds read low 0.992 | locus YDL192W, strain arf1, active compounds read low 0.995 | locus YDR001C, strain nth1, active compounds read low 0.954 | locus YDR069C, strain doa4, active compounds read low 0.97 | locus YDR101C, strain arx1, active compounds read low 0.997 | locus YDR137W, strain rgp1, active compounds read low 0.983 | locus YDR150W, strain NUM1, active compounds read low 0.977 | locus YDR159W, strain sac3, active compounds read low 0.978 | locus YDR162C, strain NBP2, active compounds read low 0.992 | locus YDR195W, strain ref2 0.956 | locus YDR297W, strain sur2, active compounds read low 0.984 | locus YDR318W, strain mcm21, active compounds read low 0.994 | locus YDR334W, strain swr1, active compounds read low 0.942 | locus YDR335W, strain msn5, active compounds read low 0.969 | locus YDR388W, active compounds read low 1 | locus YDR392W, strain spt3, active compounds read low 0.934 | locus YDR502C, strain sam2, active compounds read low 1 | locus YEL003W, strain gim4, active compounds read low 0.967 | locus YEL037C, strain rad23, active compounds read low 0.966 | locus YEL061C, strain CIN8 (second series), active compounds read low 0.964 | locus YEL061C, strain CIN8, active compounds read low 1 | locus YER015W, strain faa2, active compounds read low 0.959 | locus YER016W, strain bim1, active compounds read low 0.971 | locus YER110C, active compounds read low 0.986 | locus YER111C, strain swi4, active compounds read low 0.983 | locus YER155C, strain BEM2 (second series), active compounds read low 0.972 | locus YER155C, strain BEM2, active compounds read low 1.01 | locus YER167W, strain BCK2, active compounds read low 1 | locus YFR010W, strain ubp6, active compounds read low 0.954 | locus YGL078C, strain dbp3, active compounds read low 0.991 | locus YGL086W, strain mad1, active compounds read low 0.998 | locus YGL167C, strain pmr1, active compounds read low 0.977 | locus YGL173C, strain kem1, active compounds read low 0.946 | locus YGL227W, strain vid30, active compounds read low 0.975 | locus YGL240W, strain doc1, active compounds read low 0.991 | locus YGL248W, strain PDE1, active compounds read low 0.979 | locus YGL253W, strain hxk2, active compounds read low 0.977 | locus YGR078C, strain PAC10, active compounds read low 0.987 | locus YGR135W, strain pre9, active compounds read low 1 | locus YGR229C, strain SMI1, active compounds read low 0.987 | locus YGR252W, strain gcn5, active compounds read low 0.991 | locus YHR013C, strain ard1, active compounds read low 0.943 | locus YHR027C, strain rpn1, active compounds read low 0.959 | locus YHR030C, strain SLT2, active compounds read low 0.99 and 1 | locus YHR079C, strain IRE1 (second series), active compounds read low 0.999 | locus YHR079C, strain IRE1, active compounds read low 0.989 | locus YHR094C, strain hxt1, active compounds read low 0.996 | locus YHR129C, strain ARP1, active compounds read low 0.993 | locus YHR142W, strain chs7, active compounds read low 0.921 | locus YHR200W, strain rpn10, active compounds read low 1 | locus YIL066C, strain RNR3, active compounds read low 0.976 | locus YIL073C, strain SPO22, active compounds read low 0.946 | locus YIL125W, strain kgd1, active compounds read low 0.999 | locus YIR030C, strain dcg1, active compounds read low 0.986 | locus YJL092W, strain hpr5, active compounds read low 0.967 | locus YJL095W, strain BCK1 (second series), active compounds read low 0.968 | locus YJL095W, strain BCK1, active compounds read low 0.998 and 1 | locus YJL115W, strain asf1, active compounds read low 0.938 | locus YJL129C, strain trk1, active compounds read low 0.939 | locus YJL134W, strain LCB3, active compounds read low 0.985 | locus YJL154C, strain vps35, active compounds read low 0.961 | locus YJL164C, strain tpk1, active compounds read low 0.98 | locus YJL166W, strain qcr8, active compounds read low 0.977 | locus YJL168C, strain set2, active compounds read low 1 | locus YJL187C, strain SWE1 (second series), active compounds read low 0.968 | locus YJL187C, strain SWE1, active compounds read low 0.974 | locus YJR043C, strain POL32, active compounds read low 0.995 | locus YJR066W, strain TOR1, active compounds read low 0.926
